Results reported in PubChem BioAssay.
Values without a mark were called inactive. No rule for the calls is given here.

The molecules below were run against L-lactate dehydrogenase (Plasmodium falciparum (isolate CDC / Honduras)) (UniProt Q27743) (assay: PfLDH activity inhibition – cell lysate, 3D7 strain, counter-screen for P. falciparum growth inhibition project (AID 2304;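 also: 0% = vehicle and 100% = reference inhibitor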)). Details: P. falciparum 3D7 crude extract, LDH APAD/NBT absorbance; at 2 µM; stronger effect = higher value.
Chain of L-lactate dehydrogenase (Plasmodium falciparum (isolate CDC / Honduras)) (Q27743 whole entry, looked up): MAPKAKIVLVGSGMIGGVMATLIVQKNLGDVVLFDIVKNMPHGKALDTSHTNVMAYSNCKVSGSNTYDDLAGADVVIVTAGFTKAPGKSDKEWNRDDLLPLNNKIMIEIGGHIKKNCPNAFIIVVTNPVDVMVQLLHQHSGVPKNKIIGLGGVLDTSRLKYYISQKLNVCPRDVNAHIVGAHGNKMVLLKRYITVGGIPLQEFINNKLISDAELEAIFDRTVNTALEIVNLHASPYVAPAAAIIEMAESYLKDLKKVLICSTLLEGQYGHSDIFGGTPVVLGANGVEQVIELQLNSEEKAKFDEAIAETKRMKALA

Structure (SMILES)	inhibition
NCCCNc1ccc(-c2ccc(NC(=O)Nc3cc(C(F)(F)F)ccc3F)cc2)cn1	3%
O=C(NCCN1CCC(c2ncc(-c3ccccc3)o2)CC1)c1ccc(NC(=O)c2ccc(Cl)cc2)cc1	-7%
O=C(c1cc(C(=O)Nc2ccccc2F)c(=O)n(-c2ccccc2F)c1)c1cc(Cl)ccc1O	5%
CCN1CCC(N(Cc2ccc(-c3ccc(C(F)(F)F)cc3)cc2)C(=O)Cn2c(CCc3cccc(F)c3F)cc(=O)c3c2CCC3)CC1	-1%
Cc1ccc(NC(=O)c2ccc(N3CCC(c4ccccc4C)CC3)nc2)cc1	3%
Cc1ccc2[nH]c3c(c2c1)CC(C(=O)NCCC(C)C)NC31CCN(Cc2ccccc2)CC1 (stereo not given)	6%
CCc1cc2c3c(N)nc(N)nc3ccc2n1CC	-1%
CN(C)CCOc1cc(NC(=O)Nc2ccc(-c3ccccc3)cc2Cl)ccc1I	3%
CN1CCCC1CCOc1ccc2c(c1)N(C(=O)Nc1cc(Br)cc(C(F)(F)F)c1)CC2 (stereo not given)	-6%
CN1CCN(c2ccnc3cc4ccccc4cc23)CC1	-9%
CC(=Nc1ccc(Cl)c(Cl)c1)N(C)C	2%
CN1CCCc2cc(NC(=O)C=Cc3ccc(-c4ccc(F)cc4F)o3)ccc2C1	4%
Cn1cncc1CCN(Cc1ccc(-c2ccc(C(F)(F)F)cc2)cc1)C(=O)Cn1c(SCc2cccc(F)c2F)cc(=O)c2ccccc21	-5%
Cc1cc(NC(=O)Nc2ccc(N(C)C)cc2)c2cc(Cl)ccc2n1	3%
CC(CN1CCN(C)CC1)C(=O)Nc1cccc(-c2cccc(-c3nc4ccccc4[nH]3)c2)c1 (stereo not given)	-3%
Cc1ccccc1N1CCN(c2ccc(C(=O)Nc3ccccc3)cc2)CC1	-2%
OCCN1CCN(Cc2ccc(-c3ccc(-c4nc5ccc(C(F)(F)F)cc5[nH]4)s3)cc2)CC1	-7%
NC(N)=NCCCN(Cc1ccccc1)c1ccc(Cl)cc1	-7%
O=[N+]([O-])c1cccc(S(=O)(=O)N2CCN(CC(O)COc3ccc(-c4ccccc4)cc3)CC2)c1 (stereo not given)	0%
COc1ccc(-c2cccc(NC(=O)c3ccc(Cl)cc3)c2)cc1CNC(C)C	-4%

Structure (SMILES)	inhibition
c1cc2c3c(cccc3c1)NC(CCCCCCCCC1=Nc3cccc4cccc(c34)N1)=N2	0%
CCc1ccc(C(=O)Nc2cccc(CN3CCCN(Cc4ccc(O)cc4)CC3)c2)cc1	-1%
c1ccc(COc2ccccc2COc2ccccc2-c2ccc3cccnc3n2)cc1	5%
O=S(=O)(Nc1ccc(CCN2CCC(N3CCCCC3)CC2)cc1)c1ccc2ccccc2c1	-2%
Cc1cccc(CNc2nc(C)cc(N[C@@H](Cc3ccccc3)C(=O)NCCOc3ccccc3)n2)c1	1%
Cc1cc(C(F)(F)F)n2nc(C3CCN(Cc4cc(C)c(O)c(C)c4)C3)cc2n1 (stereo not given)	0%
CC1(C)CN(CCC2CCC(NC(=O)/C=C/c3ccccc3F)CC2)Cc2ccc(C#N)cc21 (stereo not given)	-3%
NC(N)=NCCCCN(Cc1ccccc1)c1ccccc1	-4%
Cc1cc(N(C)CCCN2CCCCC2)nc(Nc2ccc(Cl)cc2)n1	-3%
OCCNc1nc(Nc2ccc(Cl)cc2)nc2ccccc12	-1%
C[C@H](Cc1ccc(OCCCCCCOc2ccc(C[C@@H](C)NC[C@H](O)c3cccc(Cl)c3)cc2)cc1)NC[C@H](O)c1cccc(Cl)c1	3%
Cc1sc(CNCCCNc2cc(=O)c3ccccc3[nH]2)c(I)c1C	-4%
Cc1cccc2[nH]c(-c3cccc(-c4cccc(NC(=O)C(C)CN(C)C)c4)c3)nc12 (stereo not given)	-3%
CN1CCN(Cc2cc3cc(NC(=O)/C=C/c4cccc(Cl)c4)ccc3s2)CC1	1%
CCc1ccc(-c2cnc(N)c3cc(-c4ccnc(N)n4)ccc23)cc1	0%
CCCN=CNc1cc(-c2csc(N=C(N)N)n2)cc([N+](=O)[O-])c1	-3%
CCOc1cc(Cc2cnc(N)nc2N)cc(OCC)c1OCCCCC(=O)OC	0%
Cc1ccc(-n2c(Cc3cccc4ccccc34)nnc2SCCC#N)c(C)c1	-7%
CC(Nc1cc(-c2ccccn2)nc(-c2ccccn2)n1)c1ccccc1 (stereo not given)	-3%
CS(=O)(=O)CCOCc1ccc(-c2ccc3ncnc(Nc4ccc(OCc5cccc(F)c5)c(Cl)c4)c3c2)o1	5%
